# Assay results from article PMC7862700, “An all-to-all approach to the identification of sequence-specific readers for epigenetic DNA modifications on cytosine”.
# What was measured:
# Experiment in all cases: DAPPL (digital affinity profiling via proximity ligation, sequencing); 10 mM Tris-HCl pH 7.5, 50 mM NaCl, 1 mM DTT, 4% glycerol, room temperature, 30 min; GST-TFs on glutathione beads, 16-mer random dsDNA library, 0.1% formaldehyde crosslink after washing; high values mean tight binding
# FEV = biological target: T1, FEV (Homo sapiens, UniProt Q99581 1-238); details: protein: recombinant; tags: N-terminal GST; dsDNA, one strand shown
# T1 sequence: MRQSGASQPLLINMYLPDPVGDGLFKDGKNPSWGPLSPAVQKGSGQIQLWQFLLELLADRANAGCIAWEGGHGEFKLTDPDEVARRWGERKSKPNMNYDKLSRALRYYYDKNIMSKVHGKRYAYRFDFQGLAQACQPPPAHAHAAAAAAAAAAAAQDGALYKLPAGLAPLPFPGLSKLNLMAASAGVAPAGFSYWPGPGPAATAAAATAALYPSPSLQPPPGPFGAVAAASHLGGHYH
# How it was run: (§1)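 Human transcription factors were made in yeast as GST fusions, captured on glutathione beads and barcoded with DNA. With a tag-only sample included, the pool was incubated with 200 nmole of a random double-stranded 16-mer DNA library in Tris/NaCl/DTT/glycerol buffer at room temperature for 30 min, then crosslinked with 0.1% formaldehyde after washing, ligated by proximity, amplified and sequenced. For binding signal, each hexamer's read frequency for a factor is divided by its frequency for the tag-only sample.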
# ETV5 = ETV5 (Homo sapiens, UniProt P41161 1-510); details: protein: recombinant; tags: N-terminal GST; dsDNA, one strand shown
# How it was run: as §1
# HSF1 = HSF1 (Homo sapiens, UniProt Q00613 1-529); details: protein: recombinant; tags: N-terminal GST; chain copies: 3; dsDNA, one strand shown
# How it was run: as §1
# SPIC = biological target: T2, SPIC (Homo sapiens, UniProt Q8N5J4 1-248); details: protein: recombinant; tags: N-terminal GST; dsDNA, one strand shown
# T2 sequence: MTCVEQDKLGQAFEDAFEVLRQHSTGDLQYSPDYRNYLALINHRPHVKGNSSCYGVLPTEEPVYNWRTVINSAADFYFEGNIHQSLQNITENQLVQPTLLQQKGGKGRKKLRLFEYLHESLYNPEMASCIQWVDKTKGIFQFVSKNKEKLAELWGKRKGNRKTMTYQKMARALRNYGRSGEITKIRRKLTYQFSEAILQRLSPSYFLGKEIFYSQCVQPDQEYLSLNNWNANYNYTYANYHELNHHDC
# How it was run: as §1
# ELF4 = ELF4 (Homo sapiens, UniProt Q99607 1-663); details: protein: recombinant; tags: N-terminal GST; dsDNA, one strand shown
# How it was run: as §1
# ELK4 = biological target: T3, ELK4 (Homo sapiens, UniProt P28324-2 1-405); details: protein: recombinant; tags: N-terminal GST; dsDNA, one strand shown
# T3 sequence: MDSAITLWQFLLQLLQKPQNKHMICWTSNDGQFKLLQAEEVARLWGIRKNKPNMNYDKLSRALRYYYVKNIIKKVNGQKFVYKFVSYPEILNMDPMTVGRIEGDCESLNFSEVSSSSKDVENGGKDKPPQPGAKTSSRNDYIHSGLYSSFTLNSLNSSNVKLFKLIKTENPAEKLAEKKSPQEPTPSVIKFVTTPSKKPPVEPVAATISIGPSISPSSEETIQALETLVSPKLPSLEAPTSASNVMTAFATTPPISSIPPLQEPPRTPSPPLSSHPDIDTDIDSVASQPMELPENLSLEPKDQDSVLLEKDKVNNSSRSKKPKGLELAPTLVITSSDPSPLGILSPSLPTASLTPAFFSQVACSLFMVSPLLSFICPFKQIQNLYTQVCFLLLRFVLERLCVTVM
# How it was run: as §1
# ETV2 = biological target: T4, ETV2 (Homo sapiens, UniProt O00321 1-342); details: protein: recombinant; tags: N-terminal GST; dsDNA, one strand shown
# T4 sequence: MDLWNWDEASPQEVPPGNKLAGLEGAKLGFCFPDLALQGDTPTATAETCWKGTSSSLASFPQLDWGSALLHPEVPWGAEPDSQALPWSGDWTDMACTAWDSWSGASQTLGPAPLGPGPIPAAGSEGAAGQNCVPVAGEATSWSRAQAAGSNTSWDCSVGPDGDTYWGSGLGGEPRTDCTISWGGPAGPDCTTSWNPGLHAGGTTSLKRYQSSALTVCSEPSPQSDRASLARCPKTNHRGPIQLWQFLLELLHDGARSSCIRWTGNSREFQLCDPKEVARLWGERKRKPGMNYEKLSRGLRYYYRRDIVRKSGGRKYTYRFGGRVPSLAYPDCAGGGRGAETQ
# How it was run: as §1
# ELF3 = biological target: T5, ELF3 (Homo sapiens, UniProt P78545 1-371); details: protein: recombinant; tags: N-terminal GST; dsDNA, one strand shown
# T5 sequence: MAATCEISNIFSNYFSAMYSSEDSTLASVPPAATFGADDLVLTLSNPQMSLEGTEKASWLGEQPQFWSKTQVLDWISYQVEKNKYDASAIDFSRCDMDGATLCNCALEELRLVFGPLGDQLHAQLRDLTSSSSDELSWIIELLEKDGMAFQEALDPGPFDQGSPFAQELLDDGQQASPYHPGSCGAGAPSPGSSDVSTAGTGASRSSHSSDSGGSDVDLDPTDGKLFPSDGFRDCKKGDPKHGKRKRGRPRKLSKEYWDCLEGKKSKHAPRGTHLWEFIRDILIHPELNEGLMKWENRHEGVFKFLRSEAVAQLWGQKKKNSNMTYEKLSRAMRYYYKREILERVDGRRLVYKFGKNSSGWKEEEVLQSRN
# How it was run: as §1
# CRX = CRX (Homo sapiens, UniProt O43186 1-299); details: protein: recombinant; tags: N-terminal GST; dsDNA, one strand shown
# How it was run: as §1
# ETV1 = ETV1 (Homo sapiens, UniProt P50549 1-477); details: protein: recombinant; tags: N-terminal GST; dsDNA, one strand shown
# How it was run: as §1
# ERF = biological target: T6, ERF (Homo sapiens, UniProt P50548 1-548); details: protein: recombinant; tags: N-terminal GST; dsDNA, one strand shown
# T6 sequence: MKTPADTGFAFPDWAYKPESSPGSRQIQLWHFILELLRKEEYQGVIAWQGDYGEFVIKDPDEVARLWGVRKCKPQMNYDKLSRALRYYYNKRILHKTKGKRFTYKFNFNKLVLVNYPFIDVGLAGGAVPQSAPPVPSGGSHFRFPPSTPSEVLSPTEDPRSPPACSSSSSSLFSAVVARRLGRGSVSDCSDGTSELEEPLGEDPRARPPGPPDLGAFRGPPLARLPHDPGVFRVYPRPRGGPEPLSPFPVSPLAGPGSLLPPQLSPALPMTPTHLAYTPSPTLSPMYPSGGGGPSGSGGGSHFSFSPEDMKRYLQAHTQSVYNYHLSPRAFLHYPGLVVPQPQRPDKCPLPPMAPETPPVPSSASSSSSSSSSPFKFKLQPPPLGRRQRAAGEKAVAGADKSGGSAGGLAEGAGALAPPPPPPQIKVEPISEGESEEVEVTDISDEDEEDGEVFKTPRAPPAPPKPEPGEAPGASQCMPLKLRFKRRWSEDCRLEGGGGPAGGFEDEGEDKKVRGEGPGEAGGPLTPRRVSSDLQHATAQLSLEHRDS
# How it was run: as §1
# ETV3L = biological target: T7, ETV3L (Homo sapiens, UniProt Q6ZN32 1-361); details: protein: recombinant; tags: N-terminal GST; dsDNA, one strand shown
# T7 sequence: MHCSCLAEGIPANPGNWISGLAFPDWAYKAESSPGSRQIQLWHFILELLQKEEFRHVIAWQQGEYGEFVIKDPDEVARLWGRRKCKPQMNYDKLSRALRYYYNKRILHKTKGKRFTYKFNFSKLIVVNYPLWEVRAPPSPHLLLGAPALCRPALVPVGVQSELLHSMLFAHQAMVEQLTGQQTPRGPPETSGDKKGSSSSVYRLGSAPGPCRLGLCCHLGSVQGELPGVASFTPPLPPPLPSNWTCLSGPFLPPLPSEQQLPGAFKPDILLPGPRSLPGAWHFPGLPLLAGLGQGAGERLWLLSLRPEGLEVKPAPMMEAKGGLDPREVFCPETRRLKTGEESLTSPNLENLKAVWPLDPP
# How it was run: as §1
# ETS2 = biological target: T8, ETS2 (Homo sapiens, UniProt P15036 1-469); details: protein: recombinant; tags: N-terminal GST; dsDNA, one strand shown
# T8 sequence: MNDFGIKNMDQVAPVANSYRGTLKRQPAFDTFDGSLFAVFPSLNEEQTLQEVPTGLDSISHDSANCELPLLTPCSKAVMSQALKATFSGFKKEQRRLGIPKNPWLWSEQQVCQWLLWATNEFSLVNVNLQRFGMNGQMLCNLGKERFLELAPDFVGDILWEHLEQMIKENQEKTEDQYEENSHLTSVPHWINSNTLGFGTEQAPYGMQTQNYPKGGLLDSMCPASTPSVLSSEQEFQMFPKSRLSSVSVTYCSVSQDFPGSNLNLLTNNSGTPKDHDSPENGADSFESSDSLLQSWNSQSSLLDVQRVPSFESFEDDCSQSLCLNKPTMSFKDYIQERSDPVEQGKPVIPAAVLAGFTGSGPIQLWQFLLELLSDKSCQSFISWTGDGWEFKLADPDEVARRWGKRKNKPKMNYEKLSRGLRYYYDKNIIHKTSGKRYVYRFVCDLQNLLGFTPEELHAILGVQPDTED
# How it was run: as §1
# SPDEF = biological target: T9, SPDEF (Homo sapiens, UniProt O95238 1-335); details: protein: recombinant; tags: N-terminal GST; dsDNA, one strand shown
# T9 sequence: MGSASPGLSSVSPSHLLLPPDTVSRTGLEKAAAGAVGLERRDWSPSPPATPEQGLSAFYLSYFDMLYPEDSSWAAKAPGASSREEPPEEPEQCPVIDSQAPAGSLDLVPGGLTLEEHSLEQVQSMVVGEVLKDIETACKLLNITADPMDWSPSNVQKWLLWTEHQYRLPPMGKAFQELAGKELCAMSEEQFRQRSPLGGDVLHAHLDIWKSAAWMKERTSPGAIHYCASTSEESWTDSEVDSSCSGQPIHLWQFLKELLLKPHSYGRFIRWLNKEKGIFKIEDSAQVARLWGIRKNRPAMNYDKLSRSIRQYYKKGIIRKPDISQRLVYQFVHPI
# How it was run: as §1
# ETV7 = biological target: T10, ETV7 (Homo sapiens, UniProt Q9Y603 1-341); details: protein: recombinant; tags: N-terminal GST; dsDNA, one strand shown
# T10 sequence: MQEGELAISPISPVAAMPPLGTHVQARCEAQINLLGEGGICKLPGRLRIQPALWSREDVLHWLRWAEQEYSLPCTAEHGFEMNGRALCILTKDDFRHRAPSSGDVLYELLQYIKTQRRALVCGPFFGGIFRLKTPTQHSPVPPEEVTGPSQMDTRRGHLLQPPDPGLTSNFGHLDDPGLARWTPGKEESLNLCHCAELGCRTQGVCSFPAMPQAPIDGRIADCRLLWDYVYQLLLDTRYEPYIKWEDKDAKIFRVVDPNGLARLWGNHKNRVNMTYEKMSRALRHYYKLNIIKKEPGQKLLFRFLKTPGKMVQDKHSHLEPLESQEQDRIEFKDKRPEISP
# How it was run: as §1
# ELF5 = biological target: T11, ELF5 (Homo sapiens, UniProt Q9UKW6-2 1-255); details: protein: recombinant; tags: N-terminal GST; dsDNA, one strand shown
# T11 sequence: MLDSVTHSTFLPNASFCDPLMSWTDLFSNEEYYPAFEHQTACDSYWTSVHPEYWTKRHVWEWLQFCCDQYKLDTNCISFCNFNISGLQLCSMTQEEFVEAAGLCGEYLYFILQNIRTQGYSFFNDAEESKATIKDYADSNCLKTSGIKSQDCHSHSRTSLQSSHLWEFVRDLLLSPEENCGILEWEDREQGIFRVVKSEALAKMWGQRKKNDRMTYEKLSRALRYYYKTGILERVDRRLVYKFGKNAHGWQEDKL
# How it was run: as §1
# ETV3 = biological target: T12, ETV3 (Homo sapiens, UniProt P41162-2 1-143); details: protein: recombinant; tags: N-terminal GST; dsDNA, one strand shown
# T12 sequence: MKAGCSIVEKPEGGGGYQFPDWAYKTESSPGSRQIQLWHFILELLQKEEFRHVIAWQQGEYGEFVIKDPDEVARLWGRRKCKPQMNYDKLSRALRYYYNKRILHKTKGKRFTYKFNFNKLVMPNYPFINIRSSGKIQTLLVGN
# How it was run: as §1
# ETV6 = ETV6 (Homo sapiens, UniProt P41212 1-452); details: protein: recombinant; tags: N-terminal GST; dsDNA, one strand shown
# How it was run: as §1
# Chain of ETV6 (P41212 whole entry): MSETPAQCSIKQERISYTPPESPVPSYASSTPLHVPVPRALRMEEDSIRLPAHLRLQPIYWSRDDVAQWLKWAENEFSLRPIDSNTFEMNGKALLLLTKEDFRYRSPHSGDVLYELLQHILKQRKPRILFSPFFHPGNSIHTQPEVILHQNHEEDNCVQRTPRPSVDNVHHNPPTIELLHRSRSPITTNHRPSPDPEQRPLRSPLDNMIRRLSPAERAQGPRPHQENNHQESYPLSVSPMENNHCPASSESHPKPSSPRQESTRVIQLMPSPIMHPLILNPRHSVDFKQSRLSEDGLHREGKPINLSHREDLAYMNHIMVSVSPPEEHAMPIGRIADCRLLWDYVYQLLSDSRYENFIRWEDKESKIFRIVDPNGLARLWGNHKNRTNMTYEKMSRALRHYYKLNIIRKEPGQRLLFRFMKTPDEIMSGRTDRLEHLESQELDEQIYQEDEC
# Chain of ELF4 (Q99607 whole entry): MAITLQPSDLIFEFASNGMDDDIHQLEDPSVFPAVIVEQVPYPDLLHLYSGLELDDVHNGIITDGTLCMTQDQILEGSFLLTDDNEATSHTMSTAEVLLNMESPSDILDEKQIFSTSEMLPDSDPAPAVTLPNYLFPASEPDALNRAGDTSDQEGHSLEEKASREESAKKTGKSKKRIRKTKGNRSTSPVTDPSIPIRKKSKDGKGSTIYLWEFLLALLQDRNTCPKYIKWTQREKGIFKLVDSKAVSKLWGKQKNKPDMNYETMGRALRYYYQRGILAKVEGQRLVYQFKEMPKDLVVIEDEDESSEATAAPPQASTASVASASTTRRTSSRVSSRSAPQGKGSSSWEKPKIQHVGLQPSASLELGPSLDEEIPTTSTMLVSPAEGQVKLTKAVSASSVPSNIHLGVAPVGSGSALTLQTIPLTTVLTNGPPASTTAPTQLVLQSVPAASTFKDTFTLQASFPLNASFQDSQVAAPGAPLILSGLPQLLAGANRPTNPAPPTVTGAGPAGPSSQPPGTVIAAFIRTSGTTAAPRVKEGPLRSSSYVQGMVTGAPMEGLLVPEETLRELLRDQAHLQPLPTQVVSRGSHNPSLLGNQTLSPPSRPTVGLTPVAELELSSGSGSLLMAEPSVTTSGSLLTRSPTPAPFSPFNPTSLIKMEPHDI
# Chain of HSF1 (Q00613 whole entry): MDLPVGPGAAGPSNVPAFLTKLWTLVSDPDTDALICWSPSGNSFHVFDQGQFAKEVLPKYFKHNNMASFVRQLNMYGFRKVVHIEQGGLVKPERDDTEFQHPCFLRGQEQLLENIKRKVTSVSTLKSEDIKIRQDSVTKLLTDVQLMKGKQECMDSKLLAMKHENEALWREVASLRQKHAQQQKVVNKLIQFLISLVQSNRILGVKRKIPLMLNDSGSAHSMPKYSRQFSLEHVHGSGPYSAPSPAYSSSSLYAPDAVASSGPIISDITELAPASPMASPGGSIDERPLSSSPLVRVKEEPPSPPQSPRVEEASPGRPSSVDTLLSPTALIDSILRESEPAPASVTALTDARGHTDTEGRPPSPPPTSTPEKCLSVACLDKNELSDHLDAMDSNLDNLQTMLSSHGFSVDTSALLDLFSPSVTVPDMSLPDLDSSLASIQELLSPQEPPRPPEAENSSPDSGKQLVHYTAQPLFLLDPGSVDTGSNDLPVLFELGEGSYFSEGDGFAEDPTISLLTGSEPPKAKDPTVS
# Chain of CRX (O43186 whole entry): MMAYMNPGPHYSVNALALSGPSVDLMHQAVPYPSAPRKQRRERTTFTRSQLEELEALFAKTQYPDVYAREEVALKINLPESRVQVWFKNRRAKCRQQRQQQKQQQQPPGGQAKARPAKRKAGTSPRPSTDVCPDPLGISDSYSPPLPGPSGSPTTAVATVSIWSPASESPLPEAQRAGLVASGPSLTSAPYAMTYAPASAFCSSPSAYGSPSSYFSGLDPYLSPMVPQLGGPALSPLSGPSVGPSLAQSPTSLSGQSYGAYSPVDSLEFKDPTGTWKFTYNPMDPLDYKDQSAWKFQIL
# Chain of ETV5 (P41161 whole entry): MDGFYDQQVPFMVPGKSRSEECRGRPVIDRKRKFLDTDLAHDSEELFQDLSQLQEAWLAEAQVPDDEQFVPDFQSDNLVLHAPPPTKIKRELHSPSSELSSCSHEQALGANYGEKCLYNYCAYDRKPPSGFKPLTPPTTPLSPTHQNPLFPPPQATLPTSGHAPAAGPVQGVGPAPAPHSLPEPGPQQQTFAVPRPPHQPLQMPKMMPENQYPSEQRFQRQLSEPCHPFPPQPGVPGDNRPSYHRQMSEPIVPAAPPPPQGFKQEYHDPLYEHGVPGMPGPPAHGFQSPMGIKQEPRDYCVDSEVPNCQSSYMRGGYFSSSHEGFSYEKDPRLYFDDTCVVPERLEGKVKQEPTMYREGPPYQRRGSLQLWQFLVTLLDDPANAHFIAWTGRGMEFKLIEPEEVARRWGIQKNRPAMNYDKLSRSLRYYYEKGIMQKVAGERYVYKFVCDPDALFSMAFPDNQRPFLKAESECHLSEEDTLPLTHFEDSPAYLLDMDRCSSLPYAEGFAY
# Chain of ETV1 (P50549 whole entry): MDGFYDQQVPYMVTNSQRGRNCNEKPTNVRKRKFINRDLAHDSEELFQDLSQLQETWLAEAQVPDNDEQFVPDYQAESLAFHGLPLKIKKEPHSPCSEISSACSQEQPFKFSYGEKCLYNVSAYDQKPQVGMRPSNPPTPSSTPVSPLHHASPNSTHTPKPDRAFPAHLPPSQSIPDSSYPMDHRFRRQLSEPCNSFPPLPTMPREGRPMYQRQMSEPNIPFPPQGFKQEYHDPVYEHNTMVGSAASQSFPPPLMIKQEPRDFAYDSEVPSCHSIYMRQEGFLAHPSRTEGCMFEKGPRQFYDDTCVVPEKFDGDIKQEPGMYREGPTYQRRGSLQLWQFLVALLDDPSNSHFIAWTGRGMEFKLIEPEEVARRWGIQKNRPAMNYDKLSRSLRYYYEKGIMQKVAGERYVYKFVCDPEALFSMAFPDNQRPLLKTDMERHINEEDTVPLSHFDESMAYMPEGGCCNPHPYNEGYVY
sequence,measurement,setting,value
CTGGTA,binding signal,FEV,"1.23 fold enrichment (6-mer frequency, TF over GST control)"
same,binding signal,ETV5,"1.25 fold enrichment (6-mer frequency, TF over GST control)"
same,binding signal,HSF1,"1.75 fold enrichment (6-mer frequency, TF over GST control)"
same,binding signal,SPIC,"1.28 fold enrichment (6-mer frequency, TF over GST control)"
same,binding signal,ELF4,"1.4 fold enrichment (6-mer frequency, TF over GST control)"
same,binding signal,ELK4,"1.29 fold enrichment (6-mer frequency, TF over GST control)"
same,binding signal,ETV2,"1.41 fold enrichment (6-mer frequency, TF over GST control)"
same,binding signal,ELF3,"1.2 fold enrichment (6-mer frequency, TF over GST control)"
same,binding signal,CRX,"1.38 fold enrichment (6-mer frequency, TF over GST control)"
same,binding signal,ETV1,"1.24 fold enrichment (6-mer frequency, TF over GST control)"
same,binding signal,ERF,"1.28 fold enrichment (6-mer frequency, TF over GST control)"
same,binding signal,ETV3L,"1.34 fold enrichment (6-mer frequency, TF over GST control)"
same,binding signal,ETS2,"1.32 fold enrichment (6-mer frequency, TF over GST control)"
same,binding signal,SPDEF,"1.4 fold enrichment (6-mer frequency, TF over GST control)"
same,binding signal,ETV7,"1.4 fold enrichment (6-mer frequency, TF over GST control)"
same,binding signal,ELF5,"1.35 fold enrichment (6-mer frequency, TF over GST control)"
same,binding signal,ETV3,"1.29 fold enrichment (6-mer frequency, TF over GST control)"
same,binding signal,ETV6,"1.29 fold enrichment (6-mer frequency, TF over GST control)"
